Bioassay records: PubChem, several laboratories
The list is not random: actives were taken first. Their share in the collection is about 1.3%.
PrP UTR inh: inhibition of PrP 5' UTR reporter expression. cell-based PrP 5' UTR mRNA reporter, plate reader. inhibition, % (test concentration not listed). 0.35% of 340,000 active. AID 488862, 2010; in the data active = inhibition above about 52%
RecA splice inh: Mtb RecA intein splicing inhibitors, primary screen, biochemical, fluorescence, HTS. cell-free RecA intein splicing. Protein RecA (Mycobacterium tuberculosis (strain ATCC 25618 / H37Rv)), P9WHJ3. 0.75% of 290,000 active. inhibition, % (concentration not given with the values); in the data active = inhibition above about 30%
BJeLR viability: MLPCN primary cell-based screen for lethality selective to Ras in HRASV12 cells; 0.17% of 300,000 active; inhibition, % (concentration not given with the values); AID 1554, 2009; BJeLR (HRASV12) viability, CellTiter-Glo ATP luminescence, 48 h; in the data active = inhibition above about 50%
FadD28 binding: inhibitors of FadD28 bisubstrate probe binding, primary screen, biochemical, fluorescence polarization, single point | Mycobacterium tuberculosis FadD28 fatty-acid-AMP ligase | inhibition, % at 12.5 µM | 0.22% of 360,000 active | AID 588549, 2011; in the data active = inhibition above about 8.5%, passing the limit was not always enough
Mtb UGM inh: M. tuberculosis UGM enzyme inhibitors, primary screen, biochemical, fluorescence polarization, single point | purified UGM, fluorescence polarization probe displacement | inhibition, % at 10 µM | 0.06% of 320,000 active | AID 504406, 2011; in the data active = inhibition above about 10%, passing the limit was not always enough
Target sequence (P9WIQ1 whole entry, looked up): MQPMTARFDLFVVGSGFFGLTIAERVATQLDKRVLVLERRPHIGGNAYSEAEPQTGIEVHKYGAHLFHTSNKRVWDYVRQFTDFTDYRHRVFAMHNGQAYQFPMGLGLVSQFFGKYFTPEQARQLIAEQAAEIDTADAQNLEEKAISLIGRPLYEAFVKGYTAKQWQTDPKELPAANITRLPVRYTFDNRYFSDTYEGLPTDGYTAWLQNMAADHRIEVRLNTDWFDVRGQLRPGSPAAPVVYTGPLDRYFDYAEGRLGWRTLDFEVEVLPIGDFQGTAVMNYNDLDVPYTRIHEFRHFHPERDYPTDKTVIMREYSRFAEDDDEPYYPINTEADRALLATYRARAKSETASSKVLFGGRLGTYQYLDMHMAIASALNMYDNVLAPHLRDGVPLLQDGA
Rv3671c inh: Rv3671c serine protease inhibitors, primary screen, biochemical, fluorescence polarization, M. tuberculosis H37Rv | P9WHR9 | inhibition, % at 5.96 µM | 0.048% of 320,000 active | AID 2606, 2010; in the data active = inhibition above about 38%;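 also: extracellular domain of Rv3671c used as enzyme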
A number is an active result; i = inactive; ? = inconclusive; nt = not tested or not shown.

SMILES	PrP UTR inh	RecA splice inh	BJeLR viability	FadD28 binding	Mtb UGM inh	Rv3671c inh
O=C(CSc1ccc(Cl)cc1)Nc1ccc(C2SCCS2)cc1	i	i	i	i	i	i
CCOC(=O)C1CCCN(C(=O)C2COc3ccccc3O2)C1 (configuration not stated)	i	nt	nt	i	nt	nt
Cn1cnc([N+](=O)[O-])c1Oc1ccc2ccccc2c1	i	36	i	i	i	i
CC12CCC(=O)C=C1C(F)CC1C2C(O)CC2(C)C1CCC2(O)C(=O)CO (configuration not stated)	i	nt	nt	i	nt	nt
O=C1NC(=S)S/C1=C\c1ccc(SCc2ccco2)o1	i	nt	nt	45.2	i	i
CC1=NN(c2ccccc2)C(=O)/C1=C\c1ccc(Oc2ccc([N+](=O)[O-])cc2[N+](=O)[O-])cc1	i	84	i	i	i	i
Nc1ccc2nc3c(=O)n(CCc4ccccc4)c(=O)[nH]c3nc2c1	nt	i	i	i	?	i
COc1ccc(S(=O)(=O)N(C)C[C@@H]2Oc3cc(Br)ccc3S(=O)(=O)N([C@H](C)CO)C[C@@H]2C)cc1	nt	nt	nt	i	nt	nt
O=C1C=CC(=NN=C(c2ccccc2)c2ccccc2)C=C1	nt	nt	nt	i	nt	nt
CC1=NNC(=O)/C1=C\c1cn(-c2ccccc2)nc1-c1ccc(Cl)cc1	i	90	i	i	i	i
Cc1ccc(/C=C2\SC(=S)N(/N=C/c3cc([N+](=O)[O-])ccc3O)C2=O)o1	i	i	i	26	i	i
Cc1[nH]nc2c1C(c1cc(Br)cs1)C(C#N)=C(N)O2 (configuration not stated)	i	53	i	i	i	i
COc1ccc(/C=C2\CCCc3c2nc2ccccc2c3C(=O)O)cc1OC	nt	i	i	nt	48	i
CC1CN(S(=O)(=O)c2ccc(C(=O)NCCCn3ccnc3)cc2)CC(C)O1 (configuration not stated)	i	i	70.8	nt	i	i
Cn1c2c(c(=O)n(C)c1=O)[C@@]1(C(=O)Nc3ccccc31)C(C#N)=C(N)O2	i	34	i	i	i	i
CN1C(=O)[C@H]2[C@@H](c3ccc(C(F)(F)F)cc3)N[C@]3(CCCN(CC4CCCCC4)C3=O)[C@H]2C1=O	nt	nt	nt	i	nt	nt
CCC/C=N/NC(=O)c1[nH]c2c([N+](=O)[O-])cccc2c1C	i	i	i	i	i	i
C=CC[C@@H](Cc1ccc(F)cc1)C(=O)OC[C@@H]1CCCN1C(=O)[C@@H](CC=C)CC(=O)N[C@H](CO)Cc1ccccc1	i	nt	nt	i	i	i
O=C1C(Cl)=C(NCc2ccco2)C(=O)c2ccccc21	i	nt	nt	i	nt	nt
CCOC(=O)CN1C=C(c2ccc3ccccc3n2)C(C[N+](=O)[O-])c2ccccc21 (configuration not stated)	i	i	i	i	17.5	i
Cc1ccc(NC(=O)CN2C(=O)N/C(=C/c3cccn3-c3ccc(C(=O)O)cc3)C2=O)cc1	i	nt	nt	17.8	i	i
COc1cc(C2C(C#N)=C(N)Oc3c2c(-c2ccccc2)nn3-c2ccccc2)cc(OC)c1OC (configuration not stated)	i	69.6	i	i	i	i
CCCCN(C(=O)c1cccc(S(=O)(=O)N(CC)c2ccccc2)c1)c1c(N)n(CCCC)c(=O)[nH]c1=O	i	nt	nt	i	nt	nt
COc1ccc(OC)c(NC(=O)CSc2ncnc3sc(C)cc23)c1	i	nt	nt	13.7	nt	nt
CCc1nc2c(OCCc3cccc(OC)c3)cccn2c1N(C=O)Cc1ccc(OC)cc1	nt	nt	nt	i	nt	nt
SMILES	PrP UTR inh	RecA splice inh	BJeLR viability	FadD28 binding	Mtb UGM inh	Rv3671c inh
COCCNC(=O)CCSc1nc(-c2ccc(OC)cc2)cc(C(F)(F)F)n1	i	i	i	i	i	i
CCOc1ccc(C2C(C#N)=C(N)Oc3nc[nH]c(=O)c32)cc1 (configuration not stated)	i	i	i	i	i	i
CN(C)c1ccc(/C=C/C=C/c2sc3ccccc3[n+]2C)cc1	i	i	59	i	i	i
CCOC(=O)c1c(C)oc2c1C(=O)c1ccccc1C2=O	i	59.3	nt	i	i	i
O=C(NN1C(=O)/C(=C/c2cc([N+](=O)[O-])ccc2O)SC1=S)c1ccccc1O	nt	i	i	nt	i	52
COc1cc(/C=C2/C(=O)NN(c3ccc(Cl)cc3)C2=O)cc(OC)c1O	i	i	i	8.9	i	i
Cc1cccc(NC(=O)CN2C(=O)N/C(=C/c3ccc(C)s3)C2=O)c1	i	i	i	?	i	i
CC(=O)C(Sc1ncnc2c1nnn2-c1ccc(F)cc1)C(=O)N(C)C (configuration not stated)	nt	40	i	nt	i	i
COc1ccc(NC(=O)/C(C#N)=C/c2ncc([N+](=O)[O-])n2C)c(OC)c1	i	37	i	i	i	i
CCOC(=O)c1[nH]c(=S)[nH]c1C	i	nt	nt	i	nt	nt
COc1cc(/C=C2\SC(=S)N(NC(=O)c3ccccc3O)C2=O)ccc1O	i	i	i	11	i	i
O=S(=O)(N=C1C=CC(=NS(=O)(=O)c2ccccc2)c2ccccc21)c1ccccc1	nt	nt	nt	i	nt	nt
Cc1cccc(OCC(=O)Nc2ccc(C(=O)NCc3cccnc3)cc2)c1	nt	i	55.0	nt	i	i
O=[N+]([O-])c1cc(-c2nnc(Nc3ccccc3)c3ccccc23)ccc1N1CCOCC1	i	nt	i	i	i	i
CN(Cc1ccccc1)C(=O)c1ccc(NC(=O)C2CCCN(C(=O)OC(C)(C)C)C2)cc1 (configuration not stated)	i	nt	nt	i	i	i
COc1ccccc1NC(=O)N(C)C[C@H]1Oc2ncc(Br)cc2C(=O)N([C@H](C)CO)C[C@H]1C	nt	nt	nt	i	nt	nt
Cn1c(=O)c(NC2CCCCC2)c2c3c(cccc31)C(=O)c1ccccc1-2	i	nt	nt	i	nt	nt
CCC(=O)Nc1ccc(C(=O)NCc2ccccn2)cc1	i	i	i	i	i	i
COc1cc(/C=C/C(=O)c2ccc([N+](=O)[O-])o2)ccc1O	i	i	92.4	i	i	i
O=C(Oc1cccc(-n2cnnn2)c1)c1ccco1	i	43.0	i	i	i	i
COc1ccccc1/C=C1/C(=O)N(c2ccccc2)N=C1C	i	58	i	i	i	i
CN(C)c1ccc(CNC(=O)C2(C)Cc3c(-c4cccc(C(N)=O)c4)ccnc3O2)cc1 (configuration not stated)	nt	nt	nt	i	nt	nt
COCCn1c(C)cc(C(=O)CN2C(=O)C(=O)N(CCC3=CCCCC3)C2=O)c1C	nt	nt	nt	i	nt	nt
COc1ccc(C)c2sc(N(CCCN(C)C)C(=O)c3ccc(S(=O)(=O)N4CCc5ccccc5C4)cc3)nc12	i	i	81	i	i	i
Cc1ccc(NC(=O)CN2C(=O)S/C(=C\c3cc(C)n(-c4ccc(C(=O)O)cc4)c3C)C2=O)cc1	i	i	i	59.9	i	i
